Data reported in PubChem BioAssay (Tox21).
Inconclusive results are not listed. Active and inactive are the calls of the source. Unless noted, calls follow the shape of the dose curve; as a rule, active = well fitted curve in the direction sought with a large enough effect in the repeat runs; inconclusive = weak or mixed curves; inactive = no such curve, though single readings can be large; an effect the other way counts as inactive or inconclusive.

Assays:
[1] = A CellTox Green Cytotoxicity Assay to monitor cytotoxicity in HepG2 cells - 0 hour (AID 1224882); also: nearly all actives have a fitted effect of over 35% in size
Procedure, shortened: (§1)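 Measurements at 0, 8, 16, 24, 32 and 40 h of treatment captured CellTox Green fluorescence in HepG2 cells that had been co-plated with reagent and preincubated 5 h at 37 C/5% CO2.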

[2] = A CellTox Green Cytotoxicity Assay to monitor cytotoxicity in HepG2 cells - 32 hour (AID 1224883); also: nearly all actives have a fitted effect of over 50% in size
Procedure, shortened: as §1

[3] = A CellTox Green Cytotoxicity Assay to monitor cytotoxicity in HEK293 cells - 8 hour (AID 1224884); also: nearly all actives have a fitted effect of over 35% in size
Procedure, shortened: (§2)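 Tox21 screen in HEK293: membrane-impermeant cyanine dye fluoresces on binding dead-cell DNA; compound pinned 5 h post-seeding, plates held at 37 C, signal read repeatedly through 40 h.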

[4] = qHTS RealTime-Glo MT Cell Viability Assay in HepG2 cells - 16 hour (AID 1224885); also: nearly all actives have a fitted effect of over 50% in size
Procedure, shortened: (§3)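 HepG2 cells (600/well) were dispensed with RealTime-Glo reagents, incubated 5 h at 37 °C, then treated with compounds in DMSO for up to 40 h. Nonlytic NanoLuc luminescence reflecting viable cells was read at each stated time point.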

[5] = qHTS RealTime-Glo MT Cell Viability Assay in HEK293 cells - 24 hour (AID 1224886); also: top concentration of the series differs between compounds; nearly all actives have a fitted effect of over 50% in size
Procedure, shortened: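 HEK293 cells seeded with NanoLuc/prosubstrate reagent, rested 5 h at 37 C, then dosed and kept at 37 C up to 40 h. Nonlytic real-time luminescence from viable cells read at 0, 8, 16, 24, 32 and 40 h.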

[6] = A CellTox Green Cytotoxicity Assay to monitor cytotoxicity in HEK293 cells - 16 hour (AID 1224888); also: nearly all actives have a fitted effect of over 35% in size
Procedure, shortened: as §2

[7] = qHTS RealTime-Glo MT Cell Viability Assay in HepG2 cells - 0 hour (AID 1224889); also: nearly all actives have a fitted effect of over 50% in size
Procedure, shortened: as §3

[8] = A CellTox Green Cytotoxicity Assay to monitor cytotoxicity in HepG2 cells - 8 hour (AID 1224890); also: nearly all actives have a fitted effect of over 45% in size
Procedure, shortened: as §1

[9] = qHTS assay to identify small molecule antagonists of the androgen receptor (AR) signaling pathway using the MDA cell line in the presence of 0.5 nM R1881 - cell viability counter screen (AID 1259242); also: nearly all actives have a fitted effect of over 45% in size
Procedure, shortened: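 Concentration-response screen of compounds for toxicity in MDA-kb2 reporter cells: 16 hr at 37C with 0.5 nM R1881, endpoint live-cell protease fluorescence measured in the reporter wells.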

[10] = qHTS assay to identify small molecule HDAC inhibitors (AID 1259364); also: potency is read from the fitted curve at half-maximal effect;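 also: wild-type HCT-116 cells with endogenous class I/II HDAC activity; nearly all actives have a fitted effect of over 45% in size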
Procedure, shortened: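 Screening used wild-type human colon HCT-116 cells incubated overnight, dosed with compounds for 2 hours, and assayed with a homogeneous luminogenic HDAC I/II reagent for 30 minutes at room temperature.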

[11] = qHTS assay to identify small molecule HDAC inhibitors - cell viability counter screen (AID 1259365)
Procedure, shortened: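 To flag cytotoxic hits, 1,500 wild-type HCT-116 cells per well, plated the day before, receive test compounds for 2hr at 37 C before CellTiter-Glo reagent and a luminescence read.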

[12] = qHTS assay to identify small molecule agonists of the sonic hedgehog signaling (Shh) pathway - cell viability counter screen (AID 1259366); also: nearly all actives have a fitted effect of over 50% in size
Procedure, shortened: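 Fluorescence from CellTiter-Fluor reports live cells in this counter screen. NIH/3T3-derived Gli1-Luc reporter cells receive test compounds for 24hr at 37C; reagent goes in at 23hr.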

[13] = qHTS assay to identify small molecule antagonists of the sonic hedgehog signaling (Shh) pathway - cell viability counter screen (AID 1259367); also: nearly all actives have a fitted effect of over 55% in size
Procedure, shortened: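 Viability was read by CellTiter-Fluor fluorescence in the same wells, reagent added 23 hr into compound treatment and incubated 1 hr at 37C. The 3T3 Gli1-Luc reporter cells (2,000/well) received conditioned medium after compound and ran 24 hr.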

[14] = qHTS assay to identify small molecule agonists of the sonic hedgehog signaling (Shh) pathway (AID 1259368; calls by dose curve;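 also: NIH/3T3-derived 3T3Gli1-Luc cells carrying a stable Gli1-driven firefly luciferase reporter; series mostly up to about 92 µM; nearly all actives have a fitted effect of over 15% in size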)
Procedure, shortened: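 Hedgehog pathway agonism scored by increased firefly luciferase luminescence in 3T3Gli1-Luc cells treated 24 hr at 37 C; detection used a 30 min room-temperature reagent incubation.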

[15] = qHTS RealTime-Glo MT Cell Viability Assay in HEK293 cells - 8 hour (AID 1224887)
Procedure, shortened: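 HEK293 + NanoLuc + prosubstrate, 600 cells/well; 5 h, 37 C/5% CO2; compound 23 nL in DMSO by pintool; 37 C; luminescence read at 0, 8, 16, 24, 32 and 40 h time points.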

[16] = qHTS assay to identify small molecule antagonists of the estrogen receptor alpha (ER-alpha) signaling pathway using the BG1 cell line in the presence of 0.1 nM 17-beta-estradiol - cell viability counter screen (AID 1259241); also: nearly all actives have a fitted effect of over 40% in size
Procedure, shortened: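 CellTiter-Fluor read (30 min, 37C) on ER-alpha/ERE-luc VM7Luc4E2 cells; 22 hr compound treatment; agonist 0.1 nM E2 final; same-well multiplex.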

[17] = target: Androgen receptor (Homo sapiens) (UniProt P10275); test: qHTS assay to identify small molecule antagonists of the androgen receptor (AR) signaling pathway using the MDA cell line in the presence of 0.5 nM R1881 (AID 1259243); also: nearly all actives have a fitted effect of over 50% in size
Procedure, shortened: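 With R1881 held at 0.5 nM (final), compound effects on MMTV-luciferase expression in MDA-kb2 cells were scored by luminescence after a 16 hr, 37C incubation.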

[18] = target: Estrogen receptor (Homo sapiens) (UniProt P03372); test: qHTS assay to identify small molecule antagonists of the estrogen receptor alpha (ER-alpha) signaling pathway using the BG1 cell line in the presence of 0.1 nM 17-beta-estradiol (AID 1259244); also: nearly all actives have a fitted effect of over 50% in size
Procedure, shortened: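 Compounds were tested against 0.1 nM (final) 17beta-estradiol in VM7Luc4E2 cells, which express full-length ER-alpha and an ERE-luciferase reporter; luminescence was recorded following 22 h exposure.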

[19] = qHTS assay to identify small molecule phospholipidosis (PLD) inducers (AID 1259344; active = well fitted curve in the direction sought with a large enough effect; an effect the other way counts as inactive or inconclusive)
Procedure, shortened: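 Phospholipid accumulation was scored by imaging: fixed, Hoechst-counterstained HepG2 cells stained with LipidTOX Red after 24 h compound exposure at 37 C. Read-outs were pit count and pit intensity per well or per cell, with amiodarone and DMSO controls.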

Measured: Potency

Chain of Androgen receptor (Homo sapiens) (P10275 whole entry, looked up): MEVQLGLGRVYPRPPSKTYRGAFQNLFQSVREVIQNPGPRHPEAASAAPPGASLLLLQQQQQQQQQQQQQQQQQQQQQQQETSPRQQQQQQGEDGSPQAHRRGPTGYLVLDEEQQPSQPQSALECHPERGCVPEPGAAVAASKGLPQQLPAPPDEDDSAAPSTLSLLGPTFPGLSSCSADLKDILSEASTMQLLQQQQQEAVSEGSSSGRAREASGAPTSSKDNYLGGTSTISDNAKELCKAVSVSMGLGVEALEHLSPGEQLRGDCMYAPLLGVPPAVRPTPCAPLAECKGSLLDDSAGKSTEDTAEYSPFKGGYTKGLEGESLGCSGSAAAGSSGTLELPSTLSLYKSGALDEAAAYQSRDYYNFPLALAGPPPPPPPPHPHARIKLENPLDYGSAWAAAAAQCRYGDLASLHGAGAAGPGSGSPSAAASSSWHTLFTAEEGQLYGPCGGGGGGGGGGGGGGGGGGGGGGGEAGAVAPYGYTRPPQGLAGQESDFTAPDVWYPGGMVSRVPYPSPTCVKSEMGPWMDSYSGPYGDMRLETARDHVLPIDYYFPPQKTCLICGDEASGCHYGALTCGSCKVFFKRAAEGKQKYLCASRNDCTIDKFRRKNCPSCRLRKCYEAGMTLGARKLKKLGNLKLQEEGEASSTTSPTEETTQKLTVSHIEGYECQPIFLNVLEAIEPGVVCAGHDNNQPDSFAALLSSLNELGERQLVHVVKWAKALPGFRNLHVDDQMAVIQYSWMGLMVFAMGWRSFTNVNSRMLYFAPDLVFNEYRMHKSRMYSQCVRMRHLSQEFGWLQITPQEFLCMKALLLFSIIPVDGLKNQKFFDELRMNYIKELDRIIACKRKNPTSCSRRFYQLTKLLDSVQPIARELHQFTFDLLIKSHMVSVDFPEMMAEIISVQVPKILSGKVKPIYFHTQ
Chain of Estrogen receptor (Homo sapiens) (P03372 whole entry, looked up): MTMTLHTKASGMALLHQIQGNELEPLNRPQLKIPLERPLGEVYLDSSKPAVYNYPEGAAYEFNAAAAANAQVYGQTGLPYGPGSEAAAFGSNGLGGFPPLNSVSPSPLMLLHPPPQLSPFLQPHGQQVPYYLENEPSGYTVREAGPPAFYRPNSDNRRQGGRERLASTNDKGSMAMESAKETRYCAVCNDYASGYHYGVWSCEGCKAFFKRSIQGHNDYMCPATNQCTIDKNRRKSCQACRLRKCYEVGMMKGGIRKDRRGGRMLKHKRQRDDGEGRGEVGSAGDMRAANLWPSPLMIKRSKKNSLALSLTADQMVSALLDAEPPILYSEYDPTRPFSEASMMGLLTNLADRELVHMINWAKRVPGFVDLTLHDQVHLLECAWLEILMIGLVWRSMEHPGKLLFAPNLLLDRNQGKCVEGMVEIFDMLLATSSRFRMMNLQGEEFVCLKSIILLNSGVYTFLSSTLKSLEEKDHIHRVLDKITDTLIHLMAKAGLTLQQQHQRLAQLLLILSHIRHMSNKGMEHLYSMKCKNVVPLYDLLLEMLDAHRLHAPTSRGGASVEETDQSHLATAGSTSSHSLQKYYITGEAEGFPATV

COc1cc(N)ccc1C
not listed: [15] | [16] | [17] | [18] | [19]
inactive: all other assays above

C=C(C)C1CCC(C)(O)CC1 (stereo not given)
not listed: [7] | [9] | [11] | [19]
inactive: all other assays above

Cc1ccc2ccc(Cl)cc2n1
not listed: [1] | [8] | [11] | [18] | [19]
inactive: all other assays above

CC(=O)OC(C)OC(=O)C(C)c1ccc(-c2ccccc2)c(F)c1 (stereo not given)
not listed: [11] | [16] | [18]
inactive: all other assays above

C=C1CC/C=C(\C)CC[C@@H]2[C@@H]1CC2(C)C
not listed: [6] | [11] | [17] | [19]
inactive: all other assays above

CC(S)C(=O)NCC(=O)O (stereo not given)
not listed: [3] | [6] | [7] | [18]
inactive: all other assays above

COc1ccc2c(c1)C(=O)N(CCc1ccc(S(=O)(=O)NC(=O)NC3CCCCC3)cc1)C(=O)C2(C)C
not listed: [7] | [11]
inactive: all other assays above

CC1(CO)CN(c2ccccc2)NC1=O (stereo not given)
active: [10] 24.3 µM
not listed: [1] | [11] | [18] | [19]
inactive: all other assays above

Nc1cccc(O)c1
not listed: [8] | [15] | [17] | [18] | [19]
inactive: all other assays above

CCCCCOC(=O)CCC
not listed: [16] | [17] | [18] | [19]
inactive: all other assays above

COc1ccc2nc(SCc3ncc(C)c(OC)c3C)[nH]c2c1
not listed: [5] | [15] | [18] | [19]
inactive: all other assays above

FC(F)(F)c1ccccc1-n1ccnc1
not listed: [1] | [11] | [15] | [17] | [18]
inactive: all other assays above

CC(C)C[C@H](NC(=O)CNC(=O)[C@H](Cc1ccc(O)cc1)NC(=O)[C@H](CO)NC(=O)[C@H](Cc1c[nH]c2ccccc12)NC(=O)[C@H](Cc1cnc[nH]1)NC(=O)[C@@H]1CCC(=O)N1)C(=O)N[C@@H](CCCN=C(N)N)C(=O)N1CCC[C@H]1C(=O)NCC(N)=O (stereo in doubt)
not listed: [7] | [16] | [17] | [18]
inactive: all other assays above

COc1ccc(S(=O)(=O)N2c3ccc(Cl)cc3[C@@](O)(c3ccccc3Cl)[C@H]2C(=O)N2CCC[C@@H]2C(N)=O)cc1OC
not listed: [5] | [6] | [15] | [17] | [18]
inactive: all other assays above

CO[C@@H]1[C@@H](OC(N)=O)[C@@H](O)[C@H](Oc2ccc3c(O)c(NC(=O)c4ccc(O)c(CC=C(C)C)c4)c(=O)oc3c2C)OC1(C)C
not listed: [16] | [17]
inactive: all other assays above

COP(=O)(OC)OC(c1ccc(Cl)cc1)P(=O)(OC)OC (stereo not given)
not listed: [6] | [8] | [15] | [17]
inactive: all other assays above

CC(C)C(=O)OCCc1ccccc1
not listed: [7] | [8] | [17] | [18] | [19]
inactive: all other assays above

CCCN1C[C@H](CSC)C[C@@H]2c3cccc4[nH]cc(c34)C[C@H]21
not listed: [1] | [10] | [15] | [17]
inactive: all other assays above

N#Cc1ccc(C(=O)O)cc1
not listed: [7] | [15] | [18] | [19]
inactive: all other assays above

CC(=O)c1ccc2c(c1)Cc1ccccc1-2
active: [10] 27.3 µM
not listed: [16] | [17] | [19]
inactive: all other assays above
